The source of these data is ChEMBL document CHEMBL2218924, “A broad activity screen in support of a chemogenomic map for kinase signalling research and drug discovery” (Biochem J, 2013).

In experiment [1] the target is Mitogen-activated protein kinase 14 (Homo sapiens) (UniProt Q16539). Particulars: at 1 µM.
The target is the same in experiment [2]. Particulars: at 10 µM.
The target in experiment [3] is T1, Mitogen-activated protein kinase 12 (Homo sapiens) (UniProt P53778).
T1 sequence (whole entry): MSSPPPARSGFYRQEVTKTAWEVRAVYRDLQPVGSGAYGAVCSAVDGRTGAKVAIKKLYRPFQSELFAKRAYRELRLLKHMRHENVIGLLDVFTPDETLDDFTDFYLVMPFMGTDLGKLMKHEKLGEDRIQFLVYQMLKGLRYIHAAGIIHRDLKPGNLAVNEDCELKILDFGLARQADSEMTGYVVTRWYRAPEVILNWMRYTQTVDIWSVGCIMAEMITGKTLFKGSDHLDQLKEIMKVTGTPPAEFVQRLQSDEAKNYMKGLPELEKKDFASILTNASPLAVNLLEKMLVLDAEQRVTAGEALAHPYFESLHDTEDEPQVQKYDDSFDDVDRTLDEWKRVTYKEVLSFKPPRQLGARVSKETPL
Particulars: at 1 µM.

For experiment [4], the target named is T1, Mitogen-activated protein kinase 12 (Homo sapiens). Particulars: at 10 µM.
For experiment [5], the target named is T2, Tyrosine-protein kinase receptor TYRO3 (Homo sapiens) (UniProt Q06418).
T2 sequence (whole entry): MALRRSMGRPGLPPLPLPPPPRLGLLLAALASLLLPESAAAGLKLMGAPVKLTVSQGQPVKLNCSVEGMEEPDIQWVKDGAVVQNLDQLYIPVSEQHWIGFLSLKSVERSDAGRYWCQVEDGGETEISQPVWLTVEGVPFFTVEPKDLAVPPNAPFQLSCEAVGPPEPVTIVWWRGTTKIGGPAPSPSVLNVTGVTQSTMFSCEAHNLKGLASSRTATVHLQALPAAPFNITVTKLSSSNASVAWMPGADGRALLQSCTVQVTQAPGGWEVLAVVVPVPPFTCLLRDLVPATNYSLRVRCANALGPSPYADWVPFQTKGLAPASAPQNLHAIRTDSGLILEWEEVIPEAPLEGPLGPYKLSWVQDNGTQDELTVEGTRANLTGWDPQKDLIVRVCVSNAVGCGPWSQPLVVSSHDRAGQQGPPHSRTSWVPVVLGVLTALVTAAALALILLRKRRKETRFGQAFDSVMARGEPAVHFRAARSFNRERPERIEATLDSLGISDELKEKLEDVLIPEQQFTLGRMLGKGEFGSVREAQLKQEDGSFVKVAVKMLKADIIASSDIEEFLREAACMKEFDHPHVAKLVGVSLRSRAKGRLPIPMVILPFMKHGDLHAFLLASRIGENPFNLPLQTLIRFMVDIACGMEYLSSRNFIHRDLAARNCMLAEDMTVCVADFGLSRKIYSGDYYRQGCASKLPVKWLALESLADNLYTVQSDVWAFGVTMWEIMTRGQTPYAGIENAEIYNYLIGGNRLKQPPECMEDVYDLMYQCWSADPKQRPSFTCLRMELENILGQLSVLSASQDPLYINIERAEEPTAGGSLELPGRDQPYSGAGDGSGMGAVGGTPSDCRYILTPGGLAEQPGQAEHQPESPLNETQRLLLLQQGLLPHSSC
The note with it: at 1 µM.

The target in experiment [6] is T2, Tyrosine-protein kinase receptor TYRO3 (Homo sapiens). The note with it: at 10 µM.
The target of experiment [7] is Ribosomal protein S6 kinase alpha-1 (Homo sapiens) (UniProt Q15418). Particulars: at 1 µM.
For experiment [8] the target is unchanged. The note with it: at 10 µM.
In experiment [9] the target is Ribosomal protein S6 kinase alpha-3 (Homo sapiens) (UniProt P51812). The note with it: at 1 µM.
Experiment [10] has the same target. Particulars: at 10 µM.
The target in experiment [11] is Ribosomal protein S6 kinase alpha-2 (Homo sapiens) (UniProt Q15349). Particulars: at 1 µM.
Experiment [12] has the same target. The note with it: at 10 µM.
In experiment [13] the target is Ribosomal protein S6 kinase alpha-6 (Homo sapiens) (UniProt Q9UK32). Particulars: at 1 µM.
Experiment [14] shares this target. The note with it: at 10 µM.
For experiment [15], the target named is Mitogen-activated protein kinase 11 (Homo sapiens) (UniProt Q15759). Particulars: at 1 µM.
The target is the same in experiment [16]. The note with it: at 10 µM.
In experiment [17] the target is T3, Mitogen-activated protein kinase 13 (Homo sapiens) (UniProt O15264).
T3 sequence (whole entry): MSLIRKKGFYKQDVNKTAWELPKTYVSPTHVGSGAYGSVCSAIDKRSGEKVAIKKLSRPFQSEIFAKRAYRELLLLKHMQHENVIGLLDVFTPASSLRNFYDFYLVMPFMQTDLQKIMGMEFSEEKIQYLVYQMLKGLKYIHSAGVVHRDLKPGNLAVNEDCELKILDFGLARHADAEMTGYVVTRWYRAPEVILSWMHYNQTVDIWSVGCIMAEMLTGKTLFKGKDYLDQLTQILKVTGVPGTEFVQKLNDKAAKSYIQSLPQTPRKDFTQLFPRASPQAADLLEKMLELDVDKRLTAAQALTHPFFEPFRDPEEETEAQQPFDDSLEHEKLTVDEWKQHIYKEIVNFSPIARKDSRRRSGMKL
The note with it: at 1 µM.

Experiment [18] deals with T3, Mitogen-activated protein kinase 13 (Homo sapiens). Particulars: at 10 µM.
Experiment [19] concerns the target T4, Serine/threonine-protein kinase Sgk1 (Homo sapiens) (UniProt O00141).
T4 sequence (whole entry): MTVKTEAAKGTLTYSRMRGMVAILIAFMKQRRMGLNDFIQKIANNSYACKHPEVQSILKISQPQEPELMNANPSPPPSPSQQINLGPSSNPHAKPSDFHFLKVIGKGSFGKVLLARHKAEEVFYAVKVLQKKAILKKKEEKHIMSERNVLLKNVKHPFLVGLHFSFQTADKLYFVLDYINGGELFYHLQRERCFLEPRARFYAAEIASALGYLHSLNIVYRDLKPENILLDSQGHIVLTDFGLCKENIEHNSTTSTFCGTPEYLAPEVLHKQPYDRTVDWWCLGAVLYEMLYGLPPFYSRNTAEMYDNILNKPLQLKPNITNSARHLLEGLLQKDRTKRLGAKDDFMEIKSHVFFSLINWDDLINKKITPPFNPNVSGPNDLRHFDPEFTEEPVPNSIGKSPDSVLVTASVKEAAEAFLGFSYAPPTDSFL
The note with it: at 1 µM.

Experiment [20] concerns the target T4, Serine/threonine-protein kinase Sgk1 (Homo sapiens). Particulars: at 10 µM.

Chain of Mitogen-activated protein kinase 14 (Homo sapiens) (Q16539 whole entry): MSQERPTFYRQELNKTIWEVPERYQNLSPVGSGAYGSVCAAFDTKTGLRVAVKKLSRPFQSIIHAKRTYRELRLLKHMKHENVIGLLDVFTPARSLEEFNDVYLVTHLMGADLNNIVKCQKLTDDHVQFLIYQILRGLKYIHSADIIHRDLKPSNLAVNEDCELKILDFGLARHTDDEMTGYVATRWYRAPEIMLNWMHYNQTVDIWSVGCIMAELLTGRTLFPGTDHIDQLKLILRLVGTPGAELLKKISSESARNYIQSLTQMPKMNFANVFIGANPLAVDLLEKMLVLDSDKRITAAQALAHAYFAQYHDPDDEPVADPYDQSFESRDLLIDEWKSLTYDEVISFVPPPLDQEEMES
Chain of Ribosomal protein S6 kinase alpha-3 (Homo sapiens) (P51812 whole entry): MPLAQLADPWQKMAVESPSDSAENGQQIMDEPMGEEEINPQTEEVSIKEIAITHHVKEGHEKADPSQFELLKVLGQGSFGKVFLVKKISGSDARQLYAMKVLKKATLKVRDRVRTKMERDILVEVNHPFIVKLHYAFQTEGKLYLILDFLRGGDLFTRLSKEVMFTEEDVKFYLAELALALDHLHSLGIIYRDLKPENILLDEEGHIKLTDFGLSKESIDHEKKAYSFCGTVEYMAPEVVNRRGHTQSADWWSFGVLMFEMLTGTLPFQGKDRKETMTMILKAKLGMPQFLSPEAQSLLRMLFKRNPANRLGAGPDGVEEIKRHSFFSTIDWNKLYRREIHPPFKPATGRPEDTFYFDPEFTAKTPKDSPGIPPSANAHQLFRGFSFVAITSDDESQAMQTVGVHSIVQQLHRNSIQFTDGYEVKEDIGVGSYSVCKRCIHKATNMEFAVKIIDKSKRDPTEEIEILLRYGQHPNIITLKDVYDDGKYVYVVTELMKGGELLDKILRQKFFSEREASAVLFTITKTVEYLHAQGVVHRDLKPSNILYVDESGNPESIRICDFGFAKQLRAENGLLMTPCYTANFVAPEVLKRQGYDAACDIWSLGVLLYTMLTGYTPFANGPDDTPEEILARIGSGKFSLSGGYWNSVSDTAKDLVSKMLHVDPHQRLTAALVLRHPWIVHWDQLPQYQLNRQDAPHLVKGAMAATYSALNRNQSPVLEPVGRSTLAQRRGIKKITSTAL
Chain of Ribosomal protein S6 kinase alpha-1 (Homo sapiens) (Q15418 whole entry): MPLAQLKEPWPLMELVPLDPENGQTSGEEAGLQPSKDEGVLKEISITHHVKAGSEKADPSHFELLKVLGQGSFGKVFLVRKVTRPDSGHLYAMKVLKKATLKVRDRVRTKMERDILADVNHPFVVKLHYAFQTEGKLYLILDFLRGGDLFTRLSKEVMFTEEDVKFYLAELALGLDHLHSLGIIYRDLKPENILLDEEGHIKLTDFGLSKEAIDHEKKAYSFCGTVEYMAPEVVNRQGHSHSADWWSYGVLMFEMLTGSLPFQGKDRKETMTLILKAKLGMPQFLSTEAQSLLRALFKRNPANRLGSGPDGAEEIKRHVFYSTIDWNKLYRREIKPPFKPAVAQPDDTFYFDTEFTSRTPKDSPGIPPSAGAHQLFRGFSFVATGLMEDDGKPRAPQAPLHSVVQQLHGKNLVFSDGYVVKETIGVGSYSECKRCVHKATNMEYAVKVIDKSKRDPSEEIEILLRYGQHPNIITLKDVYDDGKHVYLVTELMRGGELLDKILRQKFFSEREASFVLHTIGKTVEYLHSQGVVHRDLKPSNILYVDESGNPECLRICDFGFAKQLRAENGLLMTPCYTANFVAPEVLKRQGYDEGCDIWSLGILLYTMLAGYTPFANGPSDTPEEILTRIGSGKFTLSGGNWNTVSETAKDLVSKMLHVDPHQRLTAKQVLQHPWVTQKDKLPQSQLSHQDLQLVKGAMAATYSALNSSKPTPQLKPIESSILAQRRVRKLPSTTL
Chain of Ribosomal protein S6 kinase alpha-2 (Homo sapiens) (Q15349 whole entry): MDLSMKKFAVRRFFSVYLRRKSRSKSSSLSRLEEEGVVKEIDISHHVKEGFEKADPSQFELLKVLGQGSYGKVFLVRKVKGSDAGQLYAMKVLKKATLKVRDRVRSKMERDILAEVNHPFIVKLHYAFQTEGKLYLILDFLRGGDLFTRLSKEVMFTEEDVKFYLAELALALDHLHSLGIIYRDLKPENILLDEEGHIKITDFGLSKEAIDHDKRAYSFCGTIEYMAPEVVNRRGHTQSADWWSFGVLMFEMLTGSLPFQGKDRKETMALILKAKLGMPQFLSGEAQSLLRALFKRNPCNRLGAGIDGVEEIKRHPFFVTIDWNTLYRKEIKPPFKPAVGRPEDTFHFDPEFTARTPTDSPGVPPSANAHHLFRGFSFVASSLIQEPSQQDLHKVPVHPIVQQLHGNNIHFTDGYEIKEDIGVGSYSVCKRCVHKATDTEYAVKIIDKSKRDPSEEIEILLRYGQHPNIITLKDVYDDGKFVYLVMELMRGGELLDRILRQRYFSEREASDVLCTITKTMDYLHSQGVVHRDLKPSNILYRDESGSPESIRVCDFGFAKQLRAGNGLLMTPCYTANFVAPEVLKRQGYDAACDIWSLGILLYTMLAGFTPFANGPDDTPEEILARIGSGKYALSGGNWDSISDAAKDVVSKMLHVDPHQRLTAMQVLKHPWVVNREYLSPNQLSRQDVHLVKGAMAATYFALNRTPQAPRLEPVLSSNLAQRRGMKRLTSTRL
Chain of Mitogen-activated protein kinase 11 (Homo sapiens) (Q15759 whole entry): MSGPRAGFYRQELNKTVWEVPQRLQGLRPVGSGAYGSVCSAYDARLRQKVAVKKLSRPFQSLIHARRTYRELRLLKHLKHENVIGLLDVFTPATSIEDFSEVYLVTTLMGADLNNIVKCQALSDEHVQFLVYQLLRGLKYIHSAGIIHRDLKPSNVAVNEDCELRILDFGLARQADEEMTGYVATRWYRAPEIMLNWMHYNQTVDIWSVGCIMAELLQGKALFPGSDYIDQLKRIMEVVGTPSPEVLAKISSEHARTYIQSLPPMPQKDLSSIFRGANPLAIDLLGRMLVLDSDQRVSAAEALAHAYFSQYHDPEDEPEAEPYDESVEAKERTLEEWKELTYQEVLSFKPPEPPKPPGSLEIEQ
Chain of Ribosomal protein S6 kinase alpha-6 (Homo sapiens) (Q9UK32 whole entry): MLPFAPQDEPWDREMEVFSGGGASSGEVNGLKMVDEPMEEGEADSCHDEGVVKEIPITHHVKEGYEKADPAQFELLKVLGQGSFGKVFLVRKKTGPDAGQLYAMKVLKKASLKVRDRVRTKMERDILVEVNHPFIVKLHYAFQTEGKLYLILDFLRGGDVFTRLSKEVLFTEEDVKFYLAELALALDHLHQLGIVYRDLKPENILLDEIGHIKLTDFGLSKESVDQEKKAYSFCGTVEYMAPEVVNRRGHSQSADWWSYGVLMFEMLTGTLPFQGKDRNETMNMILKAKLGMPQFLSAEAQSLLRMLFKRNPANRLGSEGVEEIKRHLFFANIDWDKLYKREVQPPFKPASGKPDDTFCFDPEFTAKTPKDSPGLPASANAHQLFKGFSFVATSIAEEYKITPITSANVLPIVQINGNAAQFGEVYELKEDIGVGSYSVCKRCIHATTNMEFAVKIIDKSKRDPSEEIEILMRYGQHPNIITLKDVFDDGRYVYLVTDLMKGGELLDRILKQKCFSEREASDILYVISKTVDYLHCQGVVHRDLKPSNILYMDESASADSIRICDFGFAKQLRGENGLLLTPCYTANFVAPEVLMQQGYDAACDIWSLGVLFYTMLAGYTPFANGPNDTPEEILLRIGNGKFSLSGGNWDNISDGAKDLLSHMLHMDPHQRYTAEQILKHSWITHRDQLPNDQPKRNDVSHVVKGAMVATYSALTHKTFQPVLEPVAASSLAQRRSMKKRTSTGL

Take `Oc1ccc(-c2nc(-c3ccc(F)cc3)c(-c3ccncc3)[nH]2)cc1`: the residual activity in experiment [1] turned out to be 1%; in [2] it was 1%; in experiment [3], 112%; in [4], 67%.
In the case of `O=C1Nc2ccc3ncsc3c2/C1=C/c1c[nH]cn1`, the residual activity in experiment [5] was 56%; in experiment [6], 45%; in experiment [7] it was 28%; in experiment [8] it was 4%; in experiment [9] it was 18%; in [10], 1%. The residual activity is 5% in experiment [11]; -1% in experiment [12]; 14% in experiment [13]; 2% in [14]; 80% in experiment [1]; 74% in [2]. Besides, the residual activity was determined as 71% in experiment [15]; 35% in experiment [16]; 50% in experiment [3]; 16% in experiment [4]; 62% in [17]; 24% in [18]. Besides, the residual activity was found to be 31% in experiment [19] and 7% in [20].
For `COc1cc2ncnc(Nc3ccc(OCc4ccccc4)cc3)c2cc1OC`, the residual activity in experiment [5] is 41%; in experiment [6], 60%; in [7], 106%; in [8] it was 83%; in experiment [9], 52%; in experiment [10], 46%. Further, the residual activity in experiment [11] stood at 110%; in experiment [12] it was 72%; in experiment [13] it was 106%; in experiment [14] it was 133%; in experiment [1] it was 102%; in [2] it was 106%. Moreover, the residual activity is 107% in experiment [15]; 102% in experiment [16]; 111% in experiment [3]; 115% in [4]; 127% in experiment [17]; 109% in experiment [18]. Also, the residual activity in experiment [19] came out at 115%; in experiment [20] it was 80%.
As to `COc1ccc2c(c1)/C(=C/c1cnc[nH]1)C(=O)N2`, the residual activity in experiment [5] was determined as 97%; in experiment [6], 73%; in [7] it was 60%; in experiment [8] it was 17%; in experiment [11], 30%; in experiment [12], 4%. Besides, the residual activity was 53% in [13] and 12% in experiment [14].
In the case of `CC(C)[C@H](CO)Nc1nc(Nc2cccc(Cl)c2)c2ncn(C(C)C)c2n1`, the residual activity turned out to be 85% in experiment [5]; 78% in experiment [6]; 77% in experiment [7]; 19% in experiment [8]; 62% in experiment [9]; 15% in experiment [10]. The residual activity in experiment [11] was found to be 75%; in experiment [12] it was 21%; in [13], 40%; in experiment [14] it was 24%; in [1], 88%; in experiment [2], 80%. The residual activity in [15] is 101%; in experiment [16], 96%; in [4], 98%.
For `COc1cc(OC)c(/C=C2\C(=O)Nc3ccccc32)c(OC)c1`, the residual activity in [7] was determined as 102%; in [8] it was 101%; in experiment [9], 63%; in experiment [10] it was 57%; in [11] it was 96%; in experiment [12], 97%. Moreover, the residual activity in [13] was determined as 103%; in experiment [14], 95%; in experiment [1] it was 89%; in experiment [2], 85%; in experiment [15], 99%; in experiment [16], 92%. Further, the residual activity in experiment [3] turned out to be 97%; in experiment [4] it was 96%; in experiment [19] it was 82%; in experiment [20], 86%.
